Inconclusive results are not listed. Activity calls are given as the source filed them. Unless noted, the call rests on the fitted dose curve; in most records, active means well fitted curve in the direction sought with a large enough effect; inconclusive means small, poorly fitted or top-dose-only effect, or another doubt; inactive means no such curve, though single readings can be large; an effect the other way counts as inactive or inconclusive.

Assay [1] in a line: Confirmation and Secondary Assay for Modulators of Hemoglobin Beta Chain Splicing at IVS2 654 locus (AID 910).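 Further: HeLa cells stably carrying EGFP split by mutant beta-globin IVS2-654 intron.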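 Further: potency means the concentration at half of the fitted maximal effect; potency of activators that raise GFP signal by restoring correct splicing.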 In outline:
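HeLa cells stably expressing EGFP interrupted by β-globin IVS2-654 intron, seeded overnight in Opti-MEM/2% FCS, then treated 2 days at 37 °C. Restored splicing read as total peak GFP intensity per well by laser scanning cytometry (488 nm excitation, 500–520 nm emission); 500 nM antisense PNA as control.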

Assay [2] in a line: Confirmation and Secondary Assay for Modulators of Hemoglobin Beta Chain Splicing at IVS2 705 locus (AID 930).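 Further: GFP fluorescence per well restored by corrected splicing of the IVS2-705 intron in EGFP.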 Further: potency means the concentration at half of the fitted maximal effect. A digest of the protocol: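 Stable HeLa line with EGFP disrupted by mutant beta-globin intron 2 (705). Overnight attachment, then 2 days of compound at 37C, 5% CO2. Signal: peak GFP intensity summed over objects 5-250 µm.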
Assay [3] has as its target Luciferin 4-monooxygenase (Photinus pyralis) (UniProt P08659). Briefly: Biochemical firefly luciferase enzyme assay for NPC (AID 624030).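 Further: purified P. pyralis luciferase at 10 nM with luciferin and ATP substrate; nearly all actives have a fitted effect of over 70% in size.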 In outline:
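Purified P. pyralis luciferase at 10 nM in 50 mM Tris Acetate (final), luminescence read within 5 minutes of enzyme addition to compounds. Activity normalised to PTC124 versus DMSO; concentration-response curves classed by r2, magnitude and activity.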

Assay [4] in a line: S16 Schwann cell viability assay (CellTiter-Glo assay) (AID 624031).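 Further: cellular ATP luminescence as a viability measure; nearly all actives have a fitted effect of over 70% in size.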 A digest of the protocol:
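Native S16 Schwann cells (rat), serum-containing medium, overnight attachment then 24 h drug exposure at 37 °C/5% CO2. CellTiter-Glo ATP signal; normalized to cell-free and vehicle wells.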
(In general: Cellular ATP, detected with luciferase, serves as a proxy for viable cell number.)

Assay [5] in a line: S16 Schwann cell PMP22 intronic element firefly luciferase assay (AID 624032). Further: nearly all actives have a fitted effect of over 30% in size. Further: potency means the concentration at half of the fitted maximal effect. In outline: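 Rat S16 Schwann cells stably carrying firefly luciferase driven by a PMP22 intronic element, in 10% FBS, treated 24 h at 37 C. ONE-Glo luminescence normalized to PTC124 control and DMSO (0%); curves classed by r2, magnitude and activity.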
Assay [6] is described as follows: S16 Schwann cell PMP22 intronic element beta-lactamase assay (AID 624044; calls by dose curve; further: nearly all actives have a fitted effect of over 15% in size; further: potency means the concentration at half of the fitted maximal effect). A digest of the protocol: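 Rat S16 Schwann cells with beta-Lac driven by a PMP22 intronic element, compound-treated 24 h at 37 °C. LiveBLAzer FRET B/G read: 460 nm normalized to potassium clavulanate vs DMSO; 535 nm FRET as viability; concentration-effect curves classified.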
The test system of a further assay is CP191. Briefly: qHTS profiling for inhibitors of Plasmodium falciparum proliferation (AID 504749). Further: nearly all actives have a fitted effect of over 60% in size. Further: potency means the concentration at half of the fitted maximal effect. The following applies: P. falciparum in erythrocytes, SYBR Green DNA, 72 h; series mostly up to 28.7 µM. A digest of the protocol: (§1)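 P. falciparum-infected erythrocytes (0.3% parasitemia, 2.5% hematocrit) incubated with compound 72 h at 37 C, 5% CO2. Parasite DNA detected by SYBR Green after lysis, overnight at room temperature; normalised to 0.29 uM artemisinin and DMSO.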

For a further assay, the system named is CP192. The description is as above. As to conditions: P. falciparum in erythrocytes, SYBR Green DNA, 72 h; series mostly up to 28.7 µM. A digest of the protocol:
as §1

The next assay has as its system CP252. The assay is described as above. The following applies: P. falciparum in erythrocytes, SYBR Green DNA, 72 h; series mostly up to 28.7 µM. In outline:
as §1

The next assay has as its system CP256. The assay is described as above. The following applies: P. falciparum in erythrocytes, SYBR Green DNA, 72 h; series mostly up to 28.7 µM. A digest of the protocol: as §1
The next assay concerns CP268. The description is as above. The following applies: P. falciparum in erythrocytes, SYBR Green DNA, 72 h; series mostly up to 28.7 µM. In outline:
as §1

Another assay has as its system CP269. The description is as above. As to conditions: P. falciparum in erythrocytes, SYBR Green DNA, 72 h; series mostly up to 28.7 µM. In outline:
as §1

The next assay relates to CP325. The assay is described as above. As to conditions: P. falciparum in erythrocytes, SYBR Green DNA, 72 h; series mostly up to 28.7 µM. In outline: as §1
Another assay has as its system DIV14. The description is as above. As to conditions: P. falciparum in erythrocytes, SYBR Green DNA, 72 h; series mostly up to 28.7 µM. In outline:
as §1

In the next assay the test system is DIV17. The assay is described as above. The following applies: P. falciparum in erythrocytes, SYBR Green DNA, 72 h; series mostly up to 28.7 µM. In outline: as §1
A further assay has as its system GB4. The assay is described as above. The following applies: P. falciparum in erythrocytes, SYBR Green DNA, 72 h; series mostly up to 28.7 µM. In outline: as §1
Another assay deals with CP262. The description is as above. As to conditions: P. falciparum in erythrocytes, SYBR Green DNA, 72 h; series mostly up to 28.7 µM. In outline: as §1
The next assay has as its system CP266. The description is as above. As to conditions: P. falciparum in erythrocytes, SYBR Green DNA, 72 h; series mostly up to 28.7 µM. A digest of the protocol: as §1
A further assay has as its system PC15. Described as above. The following applies: P. falciparum in erythrocytes, SYBR Green DNA, 72 h; series mostly up to 28.7 µM. In outline:
as §1

The subject of another assay is TAB165. The description is as above. The following applies: P. falciparum in erythrocytes, SYBR Green DNA, 72 h; series mostly up to 28.7 µM. A digest of the protocol:
as §1

Sequence of Luciferin 4-monooxygenase (Photinus pyralis) (P08659 whole entry, looked up): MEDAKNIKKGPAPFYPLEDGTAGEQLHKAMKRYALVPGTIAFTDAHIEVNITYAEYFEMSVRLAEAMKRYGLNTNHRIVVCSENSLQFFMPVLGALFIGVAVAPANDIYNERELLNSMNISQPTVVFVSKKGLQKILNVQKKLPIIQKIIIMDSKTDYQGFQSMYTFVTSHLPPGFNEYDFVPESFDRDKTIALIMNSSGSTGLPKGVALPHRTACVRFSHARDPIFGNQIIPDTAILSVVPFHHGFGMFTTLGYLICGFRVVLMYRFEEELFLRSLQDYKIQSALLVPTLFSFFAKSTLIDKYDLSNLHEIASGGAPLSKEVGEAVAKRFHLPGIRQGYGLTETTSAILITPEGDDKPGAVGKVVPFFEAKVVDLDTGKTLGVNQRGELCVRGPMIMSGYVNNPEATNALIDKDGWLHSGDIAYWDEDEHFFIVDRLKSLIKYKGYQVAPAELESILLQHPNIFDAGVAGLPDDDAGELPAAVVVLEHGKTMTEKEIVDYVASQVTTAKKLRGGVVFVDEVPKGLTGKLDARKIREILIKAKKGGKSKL

Turning to `COc1c2ccoc2cc2oc(=O)ccc12`, the Potency result in [1] and in [2] was “inactive” in each case.

Consider `CO[C@@H]1[C@@H](OC2OC(C)C(OC3CC(C)(O)C(OC(=O)CC(C)C)C(C)O3)C(N(C)C)C2O)[C@@H](CC=O)C[C@@H](C)C(=O)/C=C\C2O[C@H]2C[C@@H](C)OC(=O)C[C@H]1OC(C)=O` (some centres not stated), for which the Potency entry (in assay [3]; in assay [4]; in assay [6]; in the assay with CP192) was “inactive” each time. The Potency in assay [5] is 5.73 µM (active); in the assay on CP191 it was 11.2 µM (active); in the assay on CP252, 5.01 µM (active); with CP256 it was 5.01 µM (active); with CP268 it was 8.49 µM (active); in the assay with CP269 it was 4.78 µM (active). Also, the Potency is 2.69 µM (active) in the assay on CP325, 12 µM (active) in the assay on DIV14, 10.7 µM (active) in the assay on DIV17 and 13.5 µM (active) with GB4.

With `NC1=NC(S)C2N=CN=C2N1` (configuration not stated), the Potency in [1] is 2 µM (active); in assay [2] it was 5.01 µM (active); in assay [5] it was 1.44 µM (active); in assay [6] it was 3.98 µM (active). For the same compound, the Potency entry with CP192, with CP262, in the assay on CP266, with CP268, in the assay with CP269 and in the assay on CP325 was “inactive” throughout. Further, the Potency entry with DIV14, in the assay with DIV17, in the assay on GB4, in the assay on PC15 and in the assay on TAB165 was “inactive” each time.

As for `C/C=C\c1ccc(OC)cc1`, the Potency result (in assay [1]; in assay [2]; in assay [3]; in assay [4]; in [5]; in the assay on CP191) was “inactive” in each case. Moreover, the Potency entry with CP192, in the assay on CP252, with CP256, in the assay with CP262, with CP266 and in the assay with CP268 was “inactive” throughout. The Potency entry with CP269, with CP325, in the assay with DIV14, in the assay with DIV17, in the assay on GB4 and with PC15 was “inactive” in each case. In the assay with TAB165, the Potency entry was “inactive”.

For the compound `CN(C)CCCCCCN(C)C`, the Potency entry (in [3]; in [4]; in [6]; in the assay with CP191; in the assay with CP192; in the assay on CP252) was “inactive” each time. Besides, the Potency result in the assay on CP256, with CP262, in the assay with CP266, in the assay with CP268, in the assay on CP269 and in the assay on CP325 was “inactive” each time. The Potency entry with DIV14, with DIV17, in the assay on GB4, in the assay with PC15 and with TAB165 was “inactive” each time.

On to `S=C1NC=NC2N=CNC12` (configuration not stated), for which the Potency was 3.16 µM (active) in [1]; 3.16 µM (active) in assay [2]; 2.87 µM (active) in assay [5]; 17.8 µM (active) in [6]; 10.7 µM (active) in the assay with CP266. Moreover, the Potency entry (in assay [3]; in assay [4]; with CP191; in the assay with CP252; in the assay with CP256; in the assay with CP262) was “inactive” in each case. Besides, the Potency entry in the assay with PC15 and with TAB165 was “inactive” each time.

For `CO/N=C(/C(=O)N[C@@H]1C(=O)N2C(C(=O)O)=CCS[C@H]12)c1csc(N)n1`, the Potency entry (in assay [3]; in assay [4]; in assay [5]; in assay [6]; with CP191; with CP192) was “inactive” each time. Besides, the Potency result in the assay on CP252, with CP256, in the assay on CP262, in the assay on CP266, in the assay with CP268 and in the assay with CP269 was “inactive” throughout. In addition, the Potency entry with CP325, in the assay on DIV17, in the assay on GB4, in the assay on PC15 and in the assay on TAB165 was “inactive” each time.

Source of the values: PubChem BioAssay (NCATS).
